± gives the standard deviation of the averaged measurements. Whole data set: some 33,000 sequences, median “E-score (dimensionless, -0.5 to 0.5)” near -0.046, cut for the highest 2% near 0.36. The sample as a whole holds a higher share of the highest values than the screen did.
tested on: T1, SpTbr T-box DNA-binding domain (GST fusion); assay: PBM E-score of 8-mer (E-score (dimensionless, -0.5 to 0.5)); Tbr is Tbrain of the sea star Patiria miniata (Pm) or the sea urchin Strongylocentrotus purpuratus (Sp); higher = stronger binding preference; conditions: the construct has about 5 more residues each side
T1 sequence: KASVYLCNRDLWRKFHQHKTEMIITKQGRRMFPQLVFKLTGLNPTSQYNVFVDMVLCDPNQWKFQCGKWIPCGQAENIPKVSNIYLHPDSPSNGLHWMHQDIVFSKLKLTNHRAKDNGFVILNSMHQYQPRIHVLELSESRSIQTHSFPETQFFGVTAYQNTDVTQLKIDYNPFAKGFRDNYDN
Summary of the method: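 Each ungapped 8-mer received an enrichment E-score from the Universal PBM Analysis Suite, averaged over duplicate arrays. The proteins were Tbr T-box DNA-binding domains, covering the whole T-box plus about five flanking residues, fused to GST and expressed in BL21 E. coli at 20 °C before glutathione affinity purification. Universal Agilent oligonucleotide arrays were made double-stranded by primer extension and incubated with 200 nM protein in PBS (pH 7.5). The arrays were then scanned and quantified, and every 8-mer was scored from probe intensities.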

Row | Sequence | PBM E-score of 8-mer
1 | GGCTGTCA | 0.172 ± 0.051
2 | CTTAACCC | -0.000625 ± 0.011
3 | ACACCCCG | 0.35 ± 0.018
4 | GCACTTCC | 0.326 ± 0.017
5 | AGACACTC | 0.129 ± 0.029
6 | AAAAGTGG | 0.118 ± 0.11
7 | GTTTCGCA | 0.36 ± 0.02
8 | CACTTGTA | 0.116 ± 0.046
9 | CAACGGTC | 0.11 ± 0.036
10 | GACTCACA | 0.313 ± 0.038
11 | CACGGTTA | -0.0116 ± 0.056
12 | GTGCGAAC | 0.4783 ± 0.00073
13 | CAATTGAG | -0.2 ± 0.036
14 | CAGGGATC | -0.17 ± 0.046
15 | CGCGCCTC | 0.365 ± 0.039
16 | ACGTGTAG | 0.133 ± 0.068
17 | GGTGCAAC | 0.176 ± 0.012
18 | CGCGAAGC | 0.324 ± 0.033
19 | ATATTGGC | 0.12 ± 0.019
20 | ACGTCGAC | 0.0807 ± 0.016
21 | AGTGACAG | 0.3301 ± 0.0022
22 | AGGTAGCA | 0.0725 ± 0.016
23 | CGTGCCAC | 0.254 ± 0.041
24 | AATGTGGC | 0.219 ± 0.02
25 | AGTTAGCG | 0.304 ± 0.0085

Row | Sequence | PBM E-score of 8-mer
26 | AAATGGTA | -0.152 ± 0.041
27 | CCTCACCA | 0.197 ± 0.025
28 | CTCACCGA | 0.0544 ± 0.017
29 | ACACGCCA | 0.205 ± 0.0044
30 | AAGAGAGA | -0.141 ± 0.03
31 | AGAGGAGC | -0.0105 ± 0.083
32 | AGATTAGC | 0.0489 ± 0.043
33 | ACAATAGA | -0.149 ± 0.042
34 | CGTTCACC | 0.0843 ± 0.012
35 | CAAATGAG | -0.158 ± 0.037
36 | ACAACACC | 0.424 ± 0.011
37 | GGGTGATA | 0.253 ± 0.0088
38 | ACAAGTGA | 0.243 ± 0.07
39 | AGGTGGCG | 0.401 ± 0.011
40 | GGACACCC | 0.185 ± 0.023
41 | ATTCGCGC | 0.387 ± 0.012
42 | ATTCTCAG | 0.0379 ± 0.094
43 | CTGGGACC | -0.174 ± 0.015
44 | CACCTATA | 0.392 ± 0.015
45 | CACACCTG | 0.479 ± 0.0072
46 | CACCTAGG | 0.392 ± 0.012
47 | CACCTTCG | 0.396 ± 0.017
48 | AACGCCAT | 0.199 ± 0.029
49 | AGAGTGTG | 0.375 ± 0.022
50 | AATTCAGC | -0.016 ± 0.024

Row | Sequence | PBM E-score of 8-mer
51 | AGCAGAGA | -0.259 ± 0.039
52 | CGGTGATA | 0.111 ± 0.0075
53 | CTGAGAAA | -0.0469 ± 0.13
54 | ACGGACAT | -0.0905 ± 0.036
55 | CCTGTCAC | 0.3163 ± 0.0011
56 | CAGATCGA | -0.12 ± 0.014
57 | GATGCAAA | 0.0247 ± 0.033
58 | ACTCGCAC | 0.394 ± 0.035
59 | ATGACACA | 0.327 ± 0.033
60 | CCACTGCG | 0.0281 ± 0.049
61 | CGCCACAA | 0.0762 ± 0.081
62 | TTGCTAAA | 0.109 ± 0.08
63 | AGAAGACT | -0.285 ± 0.046
64 | AGCACCCC | 0.27 ± 0.036
65 | ACTGGTAC | -0.0857 ± 0.01
66 | GGTGTAAA | 0.436 ± 0.012
67 | CAGTCCAC | 0.192 ± 0.026
68 | AGCATGGA | -0.0258 ± 0.071
69 | TGTGAACA | 0.445 ± 0.0018
70 | ACACCTGC | 0.4527 ± 0.0032
71 | GGCACCGA | -0.122 ± 0.1
72 | CCACATCC | -0.0299 ± 0.14
73 | GCAGAGAA | -0.328 ± 0.0058
74 | ACTTTTCT | 0.00466 ± 0.018
75 | GCCGTGAC | 0.199 ± 0.011

Row | Sequence | PBM E-score of 8-mer
76 | GTCATAAA | -0.00255 ± 0.054
77 | CTGGCACA | 0.1856 ± 0.00035
78 | GTGCGAAA | 0.4765 ± 0.0018
79 | ATGATCAC | 0.1861 ± 0.0015
80 | AAGGTGGC | 0.372 ± 0.0085
81 | AGATGTCC | -0.309 ± 0.003
82 | GAATTTCA | 0.056 ± 0.018
83 | AATAGATG | 0.0328 ± 0.094
84 | ACCCCCTG | 0.0826 ± 0.062
85 | GCATAGAA | -0.126 ± 0.09
86 | CGCTTTAA | -0.169 ± 0.035
87 | CTTAACAC | 0.429 ± 0.017
88 | CCTCACAC | 0.4723 ± 0.0005
89 | CGGCGACA | 0.296 ± 0.018
90 | ACCTGTAC | -0.148 ± 0.024
91 | ACTGTTAC | 0.168 ± 0.0045
92 | CAGAGTTC | -0.129 ± 0.032
93 | AACCTAGC | -0.0309 ± 0.0034
94 | AGACACCC | 0.156 ± 0.041
95 | AAGTGCGA | 0.483 ± 0.0069
96 | AGTCACGA | 0.152 ± 0.0034
97 | CGCCAGCC | 0.0479 ± 0.008
98 | ACTTGCTG | -0.0473 ± 0.073
